For the assay, the target named is Genome polyprotein (dengue virus type 2) (UniProt P29990).
[1] abbreviates: Thailand/16681/1984, Concentration 25.0 uM, Number of replicates 1.0.

Hit rate of the full screen: of about 2,000 compounds, about 110 (5.5%) showed an effect of 50% or more. Many of the other results were omitted from the sample, so strong results are more common in it than they were.

In general, inhibition refers to the change of the read-out against control, counted positive when it falls.

Regarding `O=C(O)c1cc(Cl)ccc1NS(=O)(=O)c1ccc(Br)cc1`, the inhibition was determined as 7.98% (Thailand/16681/1984, Concentration 49.5 uM, Number of replicates 2.0, Standard deviation 1.3795853744617563 %); 19.6% (Thailand/16681/1984, Concentration 99.01 uM, Number of replicates 2.0, Standard deviation 2.3616490916140984 %); 67% (Thailand/16681/1984, Concentration 198.0 uM, Number of replicates 2.0, Standard deviation 0.9946440456706616 %).

`CNC(=O)c1cc(OC)ccc1NS(=O)(=O)c1ccc(Oc2ccccc2Cl)cc1`: the inhibition reads like this: (Thailand/16681/1984, Concentration 49.5 uM, Number of replicates 2.0, Standard deviation 1.018543331825067 %) 7.08%; (Thailand/16681/1984, Concentration 99.01 uM, Number of replicates 2.0, Standard deviation 0.3266212172200244 %) 15.5%; (Thailand/16681/1984, Concentration 198.0 uM, Number of replicates 2.0, Standard deviation 0.9287695329724984 %) 21.9%.

For the compound `CNC(=O)c1cc(Cl)ccc1NS(=O)(=O)c1ccc(NS(C)(=O)=O)cc1`, the inhibition is, setting by setting: (Thailand/16681/1984, Concentration 49.5 uM, Number of replicates 2.0, Standard deviation 0.6295365180266114 %) 1.5%; (Thailand/16681/1984, Concentration 99.01 uM, Number of replicates 2.0, Standard deviation 0.4200098669756753 %) 3.13%; (Thailand/16681/1984, Concentration 198.0 uM, Number of replicates 2.0, Standard deviation 0.4807630318175827 %) 6.02%.

For the compound `CNS(=O)(=O)c1ccc(Oc2ccccc2Cl)cc1`, the inhibition is -1.72% (Thailand/16681/1984, Concentration 49.5 uM, Number of replicates 2.0, Standard deviation 2.6119045762628477 %); -0.429% (Thailand/16681/1984, Concentration 99.01 uM, Number of replicates 2.0, Standard deviation 1.5233102161282106 %); 1.7% (Thailand/16681/1984, Concentration 198.0 uM, Number of replicates 2.0, Standard deviation 1.4243001461587221 %).

As to `Cc1cc(CO)c2cccc(Cc3ccccc3C(=O)N[C@@H](CCCN)C(=O)O)c2n1`, the inhibition (Thailand/16681/1984, Concentration 49.95 uM, Number of replicates 2.0, Standard deviation 1.450239339781055 %) was -9.67% and the inhibition (Thailand/16681/1984, Concentration 99.9 uM, Number of replicates 2.0, Standard deviation 1.946109361538337 %) came to 0.782%.

In the case of `CCOC(=O)c1cc(CNCc2nnc3ccccn23)[nH]n1`, the inhibition by setting is: (Thailand/16681/1984, Concentration 49.5 uM, Number of replicates 2.0, Standard deviation 0.017813955579008514 %) 6.64%; (Thailand/16681/1984, Concentration 99.01 uM, Number of replicates 2.0, Standard deviation 0.5926797733534107 %) 7.63%; (Thailand/16681/1984, Concentration 198.0 uM, Number of replicates 2.0, Standard deviation 1.0587355780894199 %) 6.43%.

As for `Cc1cc(CO)c2cccc(CC(=O)N[C@H](Cc3c[nH]cn3)C(=O)O)c2n1`, the inhibition runs as follows: (Thailand/16681/1984, Concentration 49.95 uM, Number of replicates 2.0, Standard deviation 0.5871204354474296 %) 9.25%; (Thailand/16681/1984, Concentration 99.9 uM, Number of replicates 2.0, Standard deviation 0.6044303147182479 %) 24.8%.

With `O=Cc1ccc(N2CCC(C(=O)N3CCN(Cc4ccc(Cl)nc4)CC3)CC2)cc1`, the inhibition under setting [1] came to 10.1%.

Regarding `C[C@H](NC(=O)C1CCN(c2ccc(C=O)cc2)CC1)c1cccc(C(F)(F)F)c1`, the inhibition under setting [1] turned out to be 11%.

As for `O=Cc1ccc(N2CCC(C(=O)N[C@H]3C[C@@H]3c3ccc(F)c(F)c3)CC2)cc1`, under setting [1], the inhibition was 12.2%.

Take `O=Cc1ccc(N2CCC(C(=O)NCc3ccccc3OC(F)(F)F)CC2)cc1`: the inhibition under setting [1] came to 12.7%.

On to `O=Cc1ccc(N2CCC(C(=O)Nc3ccc(Oc4ccc(Cl)cc4)cc3)CC2)cc1`, for which the inhibition under setting [1] came to 3.01%.

Regarding `O=C(c1cc2ccccc2[nH]1)N1CCC[C@H](c2c[nH]c3ncccc23)C1`, the inhibition worked out at 3.74% (Thailand/16681/1984, Concentration 49.5 uM, Number of replicates 2.0, Standard deviation 0.6846779142829902 %); 6.35% (Thailand/16681/1984, Concentration 99.01 uM, Number of replicates 2.0, Standard deviation 0.6286192340156203 %); 4.86% (Thailand/16681/1984, Concentration 198.0 uM, Number of replicates 2.0, Standard deviation 0.39513209958624096 %).

Take `O=Cc1ccc(N2CCC(C(=O)N3CCO[C@@H](c4ccccc4)C3)CC2)cc1`: under setting [1], the inhibition stood at 8.68%.

As to `Cc1cc(CO)c2cccc(Cc3cccc(C(=O)NCCN4CCOCC4)c3)c2n1`, the inhibition reads like this: (Thailand/16681/1984, Concentration 49.95 uM, Number of replicates 2.0, Standard deviation 1.1800261159088588 %) -8.12%; (Thailand/16681/1984, Concentration 99.9 uM, Number of replicates 2.0, Standard deviation 0.7869239771342965 %) -3.46%.

Consider `O=C(NCC1(c2ccncc2F)CCC1)[C@@]1(c2ccc(F)cc2)CCCNC1`, for which the inhibition is, setting by setting: (Thailand/16681/1984, Concentration 49.5 uM, Number of replicates 2.0, Standard deviation 0.9074685157350926 %) -2.89%; (Thailand/16681/1984, Concentration 99.01 uM, Number of replicates 2.0, Standard deviation 1.7740222143666056 %) -1.32%; (Thailand/16681/1984, Concentration 198.0 uM, Number of replicates 2.0, Standard deviation 1.670161679604597 %) -0.296%.

For `Cc1cc(CO)c2cccc(CC(=O)N[C@@H](C)C(N)=O)c2n1`, the inhibition by setting is: (Thailand/16681/1984, Concentration 49.95 uM, Number of replicates 2.0, Standard deviation 0.6764350022386235 %) -6.74%; (Thailand/16681/1984, Concentration 99.9 uM, Number of replicates 2.0, Standard deviation 0.17585957987303982 %) -4.59%.

Regarding `Cc1cc(CO)c2cccc(Cc3cccc(C(=O)N[C@@H](CCN)C(=O)O)c3)c2n1`, the inhibition runs as follows: (Thailand/16681/1984, Concentration 49.95 uM, Number of replicates 2.0, Standard deviation 0.6194784255105775 %) -9.07%; (Thailand/16681/1984, Concentration 99.9 uM, Number of replicates 2.0, Standard deviation 14.524673907807347 %) 0.432%.

Take `Cc1cc(CO)c2cccc(CC(=O)N[C@@H](CCC(N)=O)C(=O)O)c2n1`: the inhibition came out at 95.6% (Thailand/16681/1984, Concentration 49.95 uM, Number of replicates 2.0, Standard deviation 0.1031646955614498 %) and 98.7% (Thailand/16681/1984, Concentration 99.9 uM, Number of replicates 2.0, Standard deviation 0.012461980167701147 %).

Turning to `Cc1cc(CO)c2cccc(Cc3cccc(C(=O)N[C@@H](CCC(N)=O)C(=O)O)c3)c2n1`, the inhibition by setting is: (Thailand/16681/1984, Concentration 49.95 uM, Number of replicates 2.0, Standard deviation 0.9076569964416333 %) 26.5%; (Thailand/16681/1984, Concentration 99.9 uM, Number of replicates 2.0, Standard deviation 0.5346782919570826 %) 79%.

Consider `Cc1cc(CO)c2cccc(Cc3cccc(C(=O)N[C@@H](CCCN)C(=O)O)c3)c2n1`, for which the inhibition is -1.78% (Thailand/16681/1984, Concentration 49.95 uM, Number of replicates 2.0, Standard deviation 0.7049975000059713 %) and 11.7% (Thailand/16681/1984, Concentration 99.9 uM, Number of replicates 2.0, Standard deviation 0.2824297407941699 %).

Consider `Cc1cc(CO)c2cccc(Cc3ccccc3C(=O)N[C@@H](CCC(N)=O)C(=O)O)c2n1`, for which the inhibition was 12.6% (Thailand/16681/1984, Concentration 49.95 uM, Number of replicates 2.0, Standard deviation 0.9816783263695582 %) and 39.4% (Thailand/16681/1984, Concentration 99.9 uM, Number of replicates 2.0, Standard deviation 0.9155644195718532 %).

Take `OB1CCc2c(cccc2N2CC[C@@H](O)C2)O1`: the inhibition is -1.07% (Thailand/16681/1984, Concentration 49.5 uM, Number of replicates 2.0, Standard deviation 2.1653827241885084 %); -0.363% (Thailand/16681/1984, Concentration 99.01 uM, Number of replicates 2.0, Standard deviation 1.9510885480745654 %); 1.02% (Thailand/16681/1984, Concentration 198.0 uM, Number of replicates 2.0, Standard deviation 2.0113725552722737 %).

Values taken from ChEMBL document CHEMBL5606460, “ASAP - DENV-2 NS2B-NS3 protease fluorescence single point” (2024).
